# Screening data: PubChem, several laboratories
# TIM10 inh – growth inhibitors of isogenic TIM10 control yeast, primary screen, counter-screen for tim10-1 yeast inhibitor project, luminescence, uHTS | S. cerevisiae TIM10 strain growth, BacTiter-Glo luminescence, 24 h | inhibition, % at 10 µM | 330,000 compounds, 1.4% hits;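 active = inhibition of 40% or more at the single tested concentration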;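 also: wild-type TIM10 isogenic control strain grown at permissive 25 °C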
# tim23-1 inh – growth inhibitors of tim23-1 mutant yeast, primary screen, luminescence, uHTS. S. cerevisiae tim23-1 growth, BacTiter-Glo luminescence, 24 h. inhibition, % at 20 µM. 330,000 compounds, 1.3% hits;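 active = growth inhibition of the mutant yeast at or above 50%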;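 also: temperature-sensitive mutant grown at 25 °C; plate controls were DMSO-treated mutant yeast for no effect and medium wells lacking yeast for full effect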
# tim10-1 inh – growth inhibitors of tim10-1 mutant yeast, primary screen, luminescence, uHTS; S. cerevisiae tim10-1 ts strain growth, BacTiter-Glo, 24 h; 330,000 compounds, 2.2% hits; inhibition, % at 20 µM;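 active = inhibition of at least 40%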;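 also: mutant grown at 25 °C; 0% = DMSO wells with yeast and 100% = wells holding no yeast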
# NALP1 inh – NALP1 inflammasome inhibitors in reconstituted yeast, colorimetric, S. cerevisiae, triplicate retest; S. cerevisiae NALP1/ASC/caspase-1 growth, X-gal OD620, 72 h; inhibition, % at 10 µM; 280,000 compounds, 0.61% hits; AID 2071, 2009; in the data active = inhibition mostly above about 24%, no sharp cut-off; inactive = mostly below about 32%
# NALP3 yeast inh – NALP3 inflammasome inhibitors in reconstituted yeast, primary screen, luminescence, uHTS; Yeast reconstituted NLRP3/ASC/caspase-1, beta-gal luminescence, 24 h; inhibition, % at 10 µM; 330,000 compounds, 0.39% hits; AID 2825, 2010;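 active = inhibition of 50% or more; inactive = inhibition below 50%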;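 also: plate controls were induced DMSO wells for no effect and uninduced yeast grown without galactose for full effect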
# V-ATPase pH – regulators of yeast V-ATPase proton pumping, primary screen, pHLuorin cytosolic pH fluorescence; S. cerevisiae; response, % at 10 µM; 350,000 compounds, 0.37% hits; AID 504577, 2011; in the data active = response mostly above about 7.3%, no sharp cut-off; inactive = mostly below about 5.4%; also: actives read high
# tim10-1 confirm – growth inhibitors of tim10-1 mutant yeast, confirmation, single concentration, luminescence, S. cerevisiae | shares compounds with tim10-1 inh | S. cerevisiae tim10-1 ts strain growth, BacTiter-Glo, 24 h | inhibition, % at 20 µM | AID 463213, 2010 | 7,400 compounds, 56% hits;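 active = inhibition of yeast growth at or above a set limit in either of two repeat tests at 20 µM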;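 also: tim10-1 mutant grown at permissive 25 °C to find synthetic lethal compounds; 0% = DMSO yeast wells and 100% = medium wells without yeast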
# Numbers without * were called inactive; . = not tested or not shown. An excerpt weighted towards active compounds, which were near 4.2% of everything screened.
SMILES,TIM10 inh,tim23-1 inh,tim10-1 inh,NALP1 inh,NALP3 yeast inh,V-ATPase pH,tim10-1 confirm
COc1ccc(-c2cn3c(C)c(C(=O)N4CCc5ccccc5C4)sc3n2)cc1,25,43,43*,29,28,3,37*
CCOC(=O)c1cccc(N2C(=O)C3C(C(=O)NC4CC4)C4(C)C=CC3(O4)C2C(=O)NC(C)(C)C)c1 (centres undefined),1,5,6,3,3,1,.
CCCc1cc(=O)oc2c(C)c(O[C@@H]3O[C@H](CO)[C@@H](O)[C@H](O)[C@H]3O)ccc12,9,11,-10,-2,-13,-2,.
Cc1cc(C)[n+](-c2ccc(F)cc2)c2[nH]c(=O)[nH]c(=O)c12,4,-3,14,20,-3,1,.
Cc1cccc(N2CCN(C(=O)c3ccc(CS(=O)Cc4ccc(Cl)cc4)o3)CC2)c1C (centres undefined),24,38,54*,-16,11,-2,7
CN(C(=O)CSc1nnc(-c2ccc(Cl)cc2)n1CC1CCCO1)C1CCS(=O)(=O)C1 (centres undefined),12,-1,4,-6,-14,-2,.
COc1ccc(/C=C/C(=O)c2cc(Cl)ccc2O)c(OC)c1,23,32,19,-1,14,1,.
CN(C)c1nc(NCc2ccccc2)nc(N/N=C/c2ccc3c(c2)OCO3)n1,13,39,41*,6,39,2,25
Cc1cccc(-c2oc3ccccc3c2C#CCCCCO)c1,8,6,18,21,1,3,.
S=C(NCCc1ccccc1)Nc1ccc(Nc2ccccc2)cc1,26,47,52*,-3,29,3,34*
COc1ccc(C)cc1Nc1nc(N)c2ccccc2n1,15,0,-10,21,40,-3,.
CCCCCCNC(=O)OC12CN(C(=O)OC(C)C)N(C(=O)OC(C)C)CC1(O)CN(S(=O)(=O)c1ccc(C)cc1)C2 (centres undefined),.,.,.,.,.,1,.
CC1=NOC(=O)/C1=C\c1ccc(-c2ccc(Br)cc2)o1,.,.,.,6,.,-1,.
Fc1ccc(C(c2nnnn2C2CCCC2)N(Cc2ccco2)CC2CCCO2)cc1 (centres undefined),39,27,52*,10,8,-5,42*
CC(=O)Nc1cccc(C(=O)/C=C/c2ccc(F)cc2)c1,33,21,41*,28,25,8,31*
CN(C)c1ccc(C(=S)N2CCN(c3ccccc3)CC2)cc1,32,43,46*,-13,4,-5,36*
O=C(C1=C[C@@H](c2csc3ccccc23)C[C@@H](OCCCCO)O1)N1CCN(Cc2ccc3c(c2)OCO3)CC1,1,36,33,-6,16,-5,.
O=C(CCC(=O)NC1CC1)Nc1nnc(C2CCCCC2)s1,-11,7,22,12,16,5,.
Cc1ccc(-c2nc(-c3ccccn3)no2)cc1[N+](=O)[O-],1,18,8,0,18,-2,.
CC(OC(=O)c1ccc([N+](=O)[O-])s1)C(=O)NC1CCCCC1C (centres undefined),39,19,47*,.,9,0,39*
Cc1cccc2sc(N(CCCN(C)C)C(=O)c3ccc(C(=O)c4ccccc4)cc3)nc12,27,3,43*,5,10,-8,7
CCOc1ccc(N2C(=O)CC(NCCNc3ccc([N+](=O)[O-])cn3)C2=O)cc1 (centres undefined),6,12,53*,9,11,-4,28*
CC1CCCCC1NC(=O)NC(=O)CCl (centres undefined),15,41,46*,4,-33,0,31
COCCCn1c(SCc2nnc(-c3ccc(OC)c(OC)c3)o2)nc2ccccc2c1=O,27,32,35,-2,9,4,.
CCOC(=O)NNc1ccccc1,-41,4,-32,11,6,-3,.
SMILES,TIM10 inh,tim23-1 inh,tim10-1 inh,NALP1 inh,NALP3 yeast inh,V-ATPase pH,tim10-1 confirm
Cc1ccccc1Nc1nc(-c2cccnc2)nc2ccccc12,-13,45,43*,3,21,2,19
CCN(CC)S(=O)(=O)c1ccc(/C=C/C(=O)NC2CCCCC2)cc1,20,32,44*,17,6,3,28
COc1cc(/C=C/C(=O)OCC(=O)Nc2ccc([N+](=O)[O-])cc2)ccc1O,-4,-8,-9,-1,-3,0,.
CCSc1ccc2nnc(-c3cccc(F)c3)n2n1,33,38,40*,21,28,-3,34*
Cc1nn(-c2ccc(Cl)cc2Cl)c(=O)c2ccccc12,-3,8,20,-6,37,-1,.
COc1c(C)cc(Br)cc1C(=O)Nc1cccc(NC(=O)c2ccco2)c1,36,42,42*,12,26,-1,36*
O=C1c2ccccc2C(=O)N1OS(=O)(=O)c1ccc(F)cc1,.,.,.,16,.,0,.
COc1ccccc1NS(=O)(=O)c1ccc(-c2cnc(C3CC3)o2)cc1,-11,26,31,5,18,-3,.
CCS(=O)(=O)c1ccc(OC)c(N=Nc2ccc(O)c3ncccc23)c1,13,20,41*,3,27,-3,38*
Fc1ccc(N/N=C/C=C/c2ccccc2)c(F)c1,10,28,69*,.,16,1,49*
Cc1ccccc1-c1nc2sc(C)c(C)c2c(=O)o1,-22,12,3,16,14,1,.
O=C(CN1CCN(c2nc(-c3ccc(F)cc3)cs2)CC1)Nc1ccc2c(c1)OCO2,6,27,46*,8,20,-3,27
Cc1ccc(/C(C#N)=C\c2ccc(N3CCOCC3)o2)cc1,14,42,36,40,42,-2,.
CN(C)S(=O)(=O)c1cccc(-n2sc3ccccc3c2=O)c1,18,26,15,-17,-10,-3,.
O=C(O)c1ccc(CNCc2cccc(Oc3ccccc3)c2)cc1,11,3,-11,1,0,0,.
COc1cc2ccccc2cc1C(=O)N(CCN(C)C)c1nc2c(OC)ccc(OC)c2s1,25,21,46*,18,11,2,15
Cc1cccc2nc(COc3ccc(Cl)c4cccnc34)cn12,28,44,40*,-12,35,-1,36*
O=C1NC(=O)C(=Cc2ccc(Cl)cc2Cl)S1,.,.,.,.,.,4,.
